Out of some 64,000 compounds screened, about 15 (0.02%) were called active. How the calls were made is not given here. The list is a sample of the results. Results with a measured potency or affinity are listed apart.
Target: Bcl-2-related protein A1 (Mus musculus) (UniProt Q07440)
Assay: displacement of Bid BH3 peptide from Bfl-1 – biochemical, fluorescence polarization, FITC-Bid, mouse, primary screen (AID 432)
Conditions: at 20 µM, active compounds read high

Sequence of Bcl-2-related protein A1 (Mus musculus) (Q07440 whole entry, looked up): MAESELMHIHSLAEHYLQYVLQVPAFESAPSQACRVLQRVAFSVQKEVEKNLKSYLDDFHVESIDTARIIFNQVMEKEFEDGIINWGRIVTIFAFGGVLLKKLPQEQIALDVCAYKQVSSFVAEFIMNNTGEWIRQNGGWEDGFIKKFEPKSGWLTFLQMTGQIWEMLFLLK

displacement, inactive:
O=C(CN1C(=O)CC(c2ccco2)Sc2ccccc21)NCC1CCCO1 (stereo unspecified) -4.3%
CCCN1CCN(C(=O)Cn2cccc2C(=O)c2ccccc2)CC1 -2.4%
COC(=O)CCC(=O)Nc1ccc(NC(C)=O)cc1 0.3%
COc1ccc(OC)c(S(=O)(=O)n2nc(-c3ccccc3)cc2N)c1 -0.3%
COc1ccc(S(=O)(=O)n2nc(-c3cc(OC)c(OC)c(OC)c3)cc2N)cc1OC 3.4%
CC(C)(C)Sc1nc(O)cc(=O)[nH]1 -4.4%
CN(c1ccccc1)S(=O)(=O)c1cc(C(=O)N2CCN(c3ccccn3)CC2)ccc1Cl -4.6%
CC1CN(C(=O)c2ccc(C(=O)c3ccccc3)cc2)CC(C)O1 (stereo unspecified) -0.8%
O=C1CC2CS(=O)(=O)CC2N1C1CCCCC1 (stereo unspecified) 2%
CCN(CC)S(=O)(=O)c1ccc(Cl)c(C(=O)NCC2CCCO2)c1 (stereo unspecified) -6.5%
COc1nc(-c2ccccc2)ccc1-c1noc(-c2ccc(F)cc2)n1 -1.8%
COc1cccc(-c2nc(-c3ccccc3)no2)c1 -9.1%
COc1ccc(-c2ccc(-c3noc(-c4ccccc4)n3)c(OC)n2)cc1 -44.4%
COc1cc(OC)cc(-c2nc(-c3cc4cc(C)ccc4nc3OC)no2)c1 -2%
COCCNC(=O)C(c1ccccc1)N(Cc1cccs1)C(=O)Cn1nnc2ccccc21 (stereo unspecified) 4.1%
CCCCCOc1ccc(C(=O)NC(CCC)C(=O)O)cc1 (stereo unspecified) 0.1%
CCCn1nnc(NCc2ccc(OCc3cccs3)c(OC)c2)n1 1.2%
CCCNC(=O)Nc1cc(C)on1 -15.6%
N#Cc1cc2c(nc1SCC1COc3ccccc3O1)CCC2 (stereo unspecified) -4.2%
O=C(CC(c1ccccc1O)N1CCCCC1)N1CCCCC1 (stereo unspecified) -9.2%
COc1ccccc1-n1cnnc1SC1CCOC1=O (stereo unspecified) -0.5%
O=C(CSc1nnnn1C1CCCCC1)Nc1cccc(NC(=O)c2ccco2)c1 6.6%
Cc1c(C(=O)NCc2cccnc2)oc2c1C(=O)CC(C)(C)C2 -2.3%
CCCc1[nH]nc2c1C(CCc1ccccc1)C(C#N)=C(N)O2 (stereo unspecified) -3.6%
Cc1nc(SCC(=O)NCC2CCCO2)c2oc3ccccc3c2n1 (stereo unspecified) -3.4%
CC(C)(O)c1nnn(-c2ccccc2)c1C(F)(F)F -3%
COc1cccc(CNCC(=O)N2C(C)CCCC2C)c1 (stereo unspecified) -0.5%
CNC(=O)c1cc2ccc(OC)cc2oc1=O -6.1%
O=C1CCc2cc(S(=O)(=O)N3CCC(C(=O)NC4CCCc5ccccc54)CC3)ccc2N1 (stereo unspecified) -5.6%
Cc1csc(-c2cnn(-c3ccccc3)c2NC(=O)c2ccccc2)n1 -3.3%
COc1cccc(-c2nn(C)c3sc(C(=O)NCc4ccccn4)cc23)c1 3.4%
COC(=O)c1ccc(NC(=O)C2C3C=CC(O3)C2C(=O)O)cc1 (stereo unspecified) 1.3%
Cc1cccc(-n2c(SCC(=O)N3CCCC3)nnc2-c2ccccn2)c1C -5.2%
CCC/C(O)=C1\C(=O)CC(C)(C)CC1=NCCO 2.8%
O=S(=O)(c1ccc(Br)s1)n1cccn1 -3.1%
O=C(Nc1nncs1)C1COc2ccccc2O1 (stereo unspecified) -5%
O=C(NC(NCCCN1CCOCC1)(C(F)(F)F)C(F)(F)F)C1CCCCC1 -1.1%
Cc1nc(NCCN2CCOCC2)c2nnn(Cc3c(F)cccc3Cl)c2n1 -1.3%
CCOC(=O)/C(C#N)=C(\N)C(C)C(=O)Nc1ccccn1 (stereo unspecified) -3.2%
CCOC(=O)CNC(=O)CSc1nc2cccnc2n1C1CCCCC1 -8.1%
Cn1c(NC(=O)c2cc(Br)ccc2Cl)cc(=O)n(C)c1=O -6.3%

From PubChem BioAssay AID432 (Sanford-Burnham Center for Chemical Genomics, 2006)
